Screening data as filed in PubChem BioAssay.
TDP1 cell noCPT: qHTS for Inhibitors of human tyrosyl-DNA phosphodiesterase 1 (TDP1): qHTS in cells in absence of CPT; Potency, µM (top dose mostly 46.2 µM), usual class: inhibitors; 420,000 tested, 15% active; DT40 Tdp1-/- hTDP1 cells, no CPT, ATP luminescence, 48 h; AID 686978, 2013; further: nearly all actives have a fitted effect of over 55% in size
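Luminescent ATP content (CellTiter-Glo) served as the growth readout. Knockout chicken DT40 cells expressing human TDP1 were exposed to compounds without camptothecin for a minimum 48 hr at 37 °C.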
CtBP-E1A inh: CtBP/E1A binding inhibition | AID 651724 | 340,000 tested, 0.49% active | activity change, % (no concentration beside the values) | AlphaScreen GST-E1A/His-CtBP binding, 1536-well; stronger effect = lower value; in the data active means activity change below about -65%; inconclusive means mostly about -30% to -63%
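In 5 uL wells, 23 nL compound meets equimolar GST-E1A and His-CtBP (5X stock 125 nM each) for 2 h, 37 °C. Beads (5X, 50 ug/mL) then 1 h, 37 °C, dark.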
IL-1B inflam inh: blocks inflammasome-driven IL-1 beta release. THP-1 LPS/ATP IL-1B secretion, AlphaLISA, 16 h; stronger effect = lower value. activity change, % at 57.5 µM. 360,000 tested, 4.7% active. AID 743279; in the data active means activity change below about -50%; inconclusive means mostly about -30% to -49%
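THP-1 cells pretreated 1 hr with compounds (up to 57.5 uM final), then stimulated with LPS (250 ng/mL final) plus ATP (1.25 mM final); secreted IL-1B measured by AlphaLISA after 16 hr, decreased signal indicating inhibition.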
DT40 TDP1 CPT: DT40-hTDP1 cell growth loss with CPT; chicken DT40 Tdp1-/-;hTDP1 cells + 20 nM CPT, ATP luminescence, 48 h; Potency, µM (highest dose often 46.2 µM), actives largely listed as inhibitors; 420,000 tested, 12% active; AID 686979; further: nearly all actives have a fitted effect of over 55% in size
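Chicken DT40 Tdp1-/- cells complemented with human TDP1, 400 cells/well, exposed to compounds plus 20 nM camptothecin for at least 48 h at 37 C; viability read as ATP content by CellTiter-Glo luminescence.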
Six1-Eya2 inh: blocks human Six1 binding to Eya2 | Q15475+O00167 | AlphaScreen GST-Six1/His-Eya2 binding, biochemical; stronger effect = lower value | activity change, % (concentration not given with the values) | 360,000 tested, 0.56% active | AID 651725; in the data active means activity change below about -65%; inconclusive means mostly about -30% to -63%
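GST-Six1 + His-Eya2 (5X stock: 250/500 nM); Tris pH 8.0, 300 mM NaCl, 0.05% BSA, 0.02% Tween 20; GSH donor/Ni acceptor beads; 1 h 37 °C dark; AlphaScreen readout.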
TDP1 block: inhibitors of human tyrosyl-DNA phosphodiesterase TDP1. recombinant TDP1, AlphaScreen DNA substrate cleavage. 350,000 tested, 0.28% active. Q9NUW8. Potency, µM (series often up to 130 µM), usual class: inhibitors; further: nearly all actives have a fitted effect of over 40% in size
Target sequence (Q9NUW8 whole entry, looked up): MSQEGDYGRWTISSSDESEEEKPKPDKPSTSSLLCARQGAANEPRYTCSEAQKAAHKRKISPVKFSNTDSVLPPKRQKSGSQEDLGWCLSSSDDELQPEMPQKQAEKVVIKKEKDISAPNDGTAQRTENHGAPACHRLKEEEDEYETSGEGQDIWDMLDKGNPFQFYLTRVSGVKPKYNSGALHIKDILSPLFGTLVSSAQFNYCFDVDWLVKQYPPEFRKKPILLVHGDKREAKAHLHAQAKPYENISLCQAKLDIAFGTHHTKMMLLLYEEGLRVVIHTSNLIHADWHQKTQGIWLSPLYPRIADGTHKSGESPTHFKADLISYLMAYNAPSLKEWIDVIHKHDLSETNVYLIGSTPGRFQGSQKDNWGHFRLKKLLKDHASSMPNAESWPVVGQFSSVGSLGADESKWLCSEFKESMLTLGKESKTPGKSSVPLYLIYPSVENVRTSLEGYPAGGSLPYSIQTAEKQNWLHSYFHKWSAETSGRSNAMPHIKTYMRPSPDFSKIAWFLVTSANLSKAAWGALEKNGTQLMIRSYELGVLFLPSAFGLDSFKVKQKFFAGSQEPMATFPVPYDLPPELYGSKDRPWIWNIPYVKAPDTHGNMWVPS
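Here, a 5' biotin and 3' phosphotyrosine-FITC DNA oligonucleotide reports Tdp1 activity: intact substrate bridges AlphaScreen beads, while cleavage leaves a 3' phosphate and drops signal. All incubations at room temperature.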
Numbers stand for hits. Most compounds without a hit are left out; they make up all but 18% or so of the library. Unless noted, the call rests on the fitted dose curve; in most records, active means well fitted curve in the direction sought with a large enough effect; inconclusive means small, poorly fitted or top-dose-only effect, or another doubt; inactive means no such curve, though single readings can be large; an effect the other way counts as inactive or inconclusive.

`CCN(CC)c1ccc(N=Cc2ccc([N+](=O)[O-])o2)cc1` gave TDP1 cell noCPT 10.3µM, CtBP-E1A inh inactive, IL-1B inflam inh -66.8, DT40 TDP1 CPT 5.8µM, Six1-Eya2 inh inconclusive and TDP1 block inactive.
COc1ccc(CCNC(=O)c2ccc3c(c2)N(Cc2ccccc2F)C(=O)c2ccccc2S3=O)cc1OC (centres undefined) was read as TDP1 cell noCPT 26µM, DT40 TDP1 CPT 15µM and TDP1 block inactive.
Screening COc1ccc(C(NC(=O)C2CCN(CCCc3ccccc3)CC2)c2ccccn2)cc1 (centres undefined) returned TDP1 cell noCPT inactive, CtBP-E1A inh inactive, IL-1B inflam inh inactive, DT40 TDP1 CPT inactive and Six1-Eya2 inh inactive.
Screening COc1ccccc1N1CCN(C(=O)c2ccc(-c3nc4ccccc4s3)o2)CC1 returned TDP1 cell noCPT 16µM, CtBP-E1A inh inactive, IL-1B inflam inh inactive, DT40 TDP1 CPT 23µM, Six1-Eya2 inh inactive and TDP1 block inactive.
CC(C)c1nc(Cl)c(C#N)c2c1COC(C)(C)C2 was read as TDP1 cell noCPT inactive, IL-1B inflam inh inactive, DT40 TDP1 CPT inactive, Six1-Eya2 inh inactive and TDP1 block inactive.
Screening O=C(CC(=O)c1ccccc1O)c1ccc(F)cc1 returned TDP1 cell noCPT 12µM, CtBP-E1A inh inactive, IL-1B inflam inh inactive, DT40 TDP1 CPT 10µM, Six1-Eya2 inh inactive and TDP1 block inactive.
Screening CCOc1ccc(CCN2C(=S)N([C@@H](CC(C)C)CN3CCC[C@@H]3CN3C(=S)NC[C@@H]3CC(C)C)C[C@@H]2Cc2ccc(O)cc2)cc1 returned TDP1 cell noCPT 12µM, CtBP-E1A inh inactive, DT40 TDP1 CPT 9.2µM and Six1-Eya2 inh inactive.
Screening COc1ccc(CCNCC(O)COc2cccc(C(C)=O)c2)cc1OC (centres undefined) returned TDP1 cell noCPT inconclusive, CtBP-E1A inh inactive, IL-1B inflam inh inactive, DT40 TDP1 CPT inactive and Six1-Eya2 inh inactive.
Screening COc1ccc(-c2cc(C(F)(F)F)n3nc(C(=O)OC(C)C)cc3n2)cc1 returned TDP1 cell noCPT 16µM, DT40 TDP1 CPT 23µM and TDP1 block inactive.
For O=C(c1ccccc1)N1CCN(CC(O)COC2CCCCC2)CC1 (centres undefined) the results were TDP1 cell noCPT inactive, CtBP-E1A inh inactive, IL-1B inflam inh inactive, DT40 TDP1 CPT inactive, Six1-Eya2 inh inactive and TDP1 block inactive.
Screening S=C(NN=Cc1ccc2c(c1)OCO2)NN=Cc1ccc2c(c1)OCO2 returned TDP1 cell noCPT 23µM, CtBP-E1A inh inactive, IL-1B inflam inh inactive, DT40 TDP1 CPT 23µM and Six1-Eya2 inh inactive.
COc1ccc(C)cc1NC(=O)Cn1c(=O)ccc2cc(S(=O)(=O)N3CCCC3)ccc21 was read as TDP1 cell noCPT 21µM, DT40 TDP1 CPT 21µM and TDP1 block inactive.
`CCc1c(C(=O)NNC(=S)NCC2CCCO2)csc1C` (centres undefined) gave TDP1 cell noCPT inconclusive, CtBP-E1A inh inactive, IL-1B inflam inh inactive, DT40 TDP1 CPT inconclusive, Six1-Eya2 inh inactive and TDP1 block inactive.
Screening CCOC(=O)c1cc2cc(CC(=O)c3ccc(OCC)cc3O)ccc2o1 returned TDP1 cell noCPT inconclusive, CtBP-E1A inh inactive, IL-1B inflam inh inactive, DT40 TDP1 CPT inactive, Six1-Eya2 inh inactive and TDP1 block inactive.
Screening CCOC(=O)C1=C(C)OC2(O)c3ccccc3C(=O)C12O (centres undefined) returned TDP1 cell noCPT 20.6µM, IL-1B inflam inh inactive, DT40 TDP1 CPT inconclusive, Six1-Eya2 inh inactive and TDP1 block inactive.
`CN(C)CCCC1Sc2ccccc2Sc2ccccc21` (centres undefined) gave TDP1 cell noCPT inconclusive, CtBP-E1A inh inactive, IL-1B inflam inh -66.1, DT40 TDP1 CPT inconclusive and Six1-Eya2 inh inactive.
Screening Cc1ccnc(NC(c2ccccn2)c2c(C)[nH]c3ccccc23)c1 (centres undefined) returned TDP1 cell noCPT inconclusive, CtBP-E1A inh inactive, IL-1B inflam inh -106.2, DT40 TDP1 CPT inconclusive, Six1-Eya2 inh inactive and TDP1 block inactive.
Screening Cc1cc(C)c(S(=O)(=O)N2CCN(S(=O)(=O)N3CCC(C)CC3)CC2)c(C)c1 returned TDP1 cell noCPT inactive, CtBP-E1A inh inactive, IL-1B inflam inh inactive, DT40 TDP1 CPT inactive, Six1-Eya2 inh inactive and TDP1 block inactive.
For COC(=O)CN(n1cnnc1)S(=O)(=O)c1ccccc1 the results were TDP1 cell noCPT inactive, CtBP-E1A inh inactive, IL-1B inflam inh inactive, DT40 TDP1 CPT inactive, Six1-Eya2 inh inactive and TDP1 block inactive.
`Oc1c(Cl)ccc(Cl)c1Cl` gave TDP1 block inactive.
Screening NC(=S)N/N=C/c1cn(-c2ccccc2)nc1-c1cccnc1 returned TDP1 cell noCPT 2.91µM, CtBP-E1A inh inactive, IL-1B inflam inh inactive, DT40 TDP1 CPT 11.6µM, Six1-Eya2 inh inactive and TDP1 block inactive.
OC(CNCCc1ccc(Cl)cc1)COc1cc(Cl)ccc1Cl (centres undefined) was read as TDP1 cell noCPT inconclusive, CtBP-E1A inh inactive, IL-1B inflam inh inactive, DT40 TDP1 CPT 16.4µM and Six1-Eya2 inh inactive.
`CC(CC(=O)NCc1ccc(F)cc1)c1ccccc1` (centres undefined) gave TDP1 cell noCPT inactive, CtBP-E1A inh inactive, IL-1B inflam inh inactive, DT40 TDP1 CPT inactive and Six1-Eya2 inh inactive.
For CC1(C)CC(=O)c2cc(C(=O)NCCc3ccccc3)c(=O)[nH]c2C1 the results were TDP1 cell noCPT inactive and DT40 TDP1 CPT inactive.
For NC(=S)NN=Cc1ccc(-c2ccc(S(=O)(=O)Nc3ncccn3)cc2)o1 the results were TDP1 cell noCPT inconclusive, CtBP-E1A inh inactive, IL-1B inflam inh inactive, DT40 TDP1 CPT inactive, Six1-Eya2 inh inconclusive and TDP1 block 10µM.
For NS(=O)(=O)c1ccc(NC(=O)Nc2ccc(C(F)(F)F)cc2)cc1 the results were TDP1 cell noCPT 18µM, CtBP-E1A inh inactive, IL-1B inflam inh -58, DT40 TDP1 CPT inconclusive, Six1-Eya2 inh inactive and TDP1 block inactive.
For O=C(CC1C(=O)NCCN1Cc1cccc(F)c1)NCCCOc1cccnc1 (centres undefined) the results were TDP1 cell noCPT inconclusive, CtBP-E1A inh inactive, IL-1B inflam inh inactive, DT40 TDP1 CPT inconclusive, Six1-Eya2 inh inactive and TDP1 block inactive.
